Data: PubChem BioAssay (NCATS)
Results filed as inconclusive are left out. A call without a number means that no potency is given here. Activity calls are given as the source filed them. Calls come from the whole dose curve; as a rule, active = well fitted inhibition curve with a large enough effect; inconclusive = small, poorly fitted or top-dose-only effect; inactive = flat fitted curve, though single readings scatter.

Molecular target: Calcium and integrin-binding protein 1 (Homo sapiens) (UniProt Q99828)
Sequence (Q99828 whole entry, looked up): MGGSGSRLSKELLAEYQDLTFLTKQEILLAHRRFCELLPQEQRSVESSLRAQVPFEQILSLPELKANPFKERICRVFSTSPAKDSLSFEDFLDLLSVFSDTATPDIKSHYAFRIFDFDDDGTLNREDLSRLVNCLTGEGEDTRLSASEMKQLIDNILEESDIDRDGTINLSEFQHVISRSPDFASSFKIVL
Assay: Primary qHTS for Identification of Calcium Integrin Binding Protein 1 (CIB1) Competitor (AID 1508620);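 note: GST tagged CIB1 binding a fluorescein labelled alphaIIb integrin peptide tracer; top concentration of the series differs between compounds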
Conditions: CIB1-GST / FITC-alphaIIb peptide fluorescence polarization; series mostly up to 57.7 µM
Method in brief: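 Fluorescence polarization competition: CIB1-GST (1 uM final) preincubated with compound 15 min at room temperature, then FITC-labeled alphaIIb peptide (100 nM final) added for another 15 min. Polarization read at Ex 480/Em 540.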

| Structure (SMILES) | Potency |
| --- | --- |
| O=C(OC[C@H]1O[C@H](O[C@H]2CO[C@H](CO)[C@@H](O)[C@@H]2O)[C@H](O)[C@@H](O)[C@H]1O)c1ccccc1 | inactive |
| CC1(C)COC(=O)[C@@H]1O[C@@H]1O[C@H](CO)[C@@H](O)[C@H](O)[C@H]1O | inactive |
| CCOC(=O)C(CCc1ccccc1)NC(C)C(=O)N1Cc2ccccc2CC1C(=O)O (stereo not drawn) | inactive |
| C=CC1(C)C=C2CC[C@H]3[C@@](C)(C(=O)O)CCC[C@]3(C)C2CC1 (stereo partly drawn) | inactive |
| CN1CCN(C(=O)c2cc3cc(Cl)ccc3[nH]2)CC1 | inactive |
| CC(=O)OCC1=C[C@@H]2OC(=O)C3=CO[C@@H](O[C@@H]4O[C@H](CO)[C@@H](O)[C@H](O)[C@H]4O)[C@H]1[C@@H]32 | inactive |
| CC1(CO)CCCC2(C)C3COC(=O)C3=CC(O)C12 (stereo not drawn) | inactive |
| CC(C/C=C/C(C)(C)O)C1CCC(C)(O)C(O)C1 (stereo not drawn) | inactive |
| C=CC(C)(CC/C=C(\C)C(=O)OC)OC1OC(COC(=O)CC(C)(O)CC(=O)O)C(O)C(O)C1O (stereo not drawn) | inactive |
| C/C=C/C=C/C(O)=C1/C(=O)[C@]2(C)C(=O)[C@@](C)(O)[C@H]1[C@H]([C@@]1(C)OC(=O)C(C)=C1O)[C@H]2C(=O)CC/C=C/C | inactive |
| COC(=O)C1=COC(OC2OC(CO)C(O)C(O)C2O)C2C(COC(=O)/C=C/c3ccc(O)cc3)C(O)C(O)C12 (stereo not drawn) | inactive |
| CC(=O)/C=C/C1C(C)CC(O[C@@H]2O[C@H](CO)[C@@H](O)[C@H](O)[C@H]2O)CC1(C)C (stereo partly drawn) | inactive |
| COc1cc(C)c(C(=O)NC2C(C)OC(OC3CCC(C)C4C3C=C(C)C3/C(C)=C\CC/C(C)=C/C5(C)C=C(C(=O)O)C(C)CC56OC(=O)/C(=C(\O)C34C)C6=O)C(O)C2(C)O)c(O)c1 (stereo not drawn) | inactive |
